Assay outcomes deposited in PubChem by several laboratories.
The list is not random: actives were taken first. Their share in the collection is about 3.7%.
tim10-1 inh: growth inhibitors of tim10-1 mutant yeast. S. cerevisiae tim10-1 ts strain growth, BacTiter-Glo, 24 h. AID 463190. actives 2.2% (n = 330,000). inhibition, % at 20 µM;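 active = inhibition of at least 40%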;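 also: mutant grown at 25 °C; 0% = DMSO wells with yeast and 100% = wells holding no yeast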
tim23-1 inh: inhibits growth of tim23-1 mutant yeast. S. cerevisiae tim23-1 growth, BacTiter-Glo luminescence, 24 h. inhibition, % at 20 µM. actives 1.3% (n = 330,000);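 active = growth inhibition of the mutant yeast at or above 50%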;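 also: temperature-sensitive mutant grown at 25 °C; plate controls were DMSO-treated mutant yeast for no effect and medium wells lacking yeast for full effect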
TIM10 inh: inhibits growth of TIM10 yeast strain | S. cerevisiae TIM10 strain growth, BacTiter-Glo luminescence, 24 h | actives 1.4% (n = 330,000) | AID 463195 | inhibition, % at 10 µM;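 active = inhibition of 40% or more at the single tested concentration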;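 also: wild-type TIM10 isogenic control strain grown at permissive 25 °C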
V-ATPase pH: regulators of yeast V-ATPase proton transport; S. cerevisiae, pHLuorin cytosolic pH fluorescence; response, % at 10 µM; actives 0.37% (n = 350,000); AID 504577; in the data active = response mostly above about 7.3%, no sharp cut-off; inactive = mostly below about 5.4%; also: actives read high
PfHsp90 set2: inhibits growth of yeast expressing Plasmodium falciparum Hsp90 | actives 0.32% (n = 310,000) | AID 504621 | inhibition, % at 9.4 µM | S. cerevisiae expressing PfHsp90, BacTiter-Glo ATP, 48 h; yeast lacking PDR1 and PDR3 efflux regulators;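 active = every replicate shows inhibition above about 80%, whatever the replicate mean, limit read from the data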;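 also: 0% = DMSO neutral controls and 100% = 20 µM radicicol positive controls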
VATPase regulator: regulators of yeast V-ATPase proton transport | shares compounds with V-ATPase pH | S. cerevisiae pHLuorin cytosolic pH | response, % at 10 µM | actives 2% (n = 980); in the data active = response above about 24%;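 also: plate controls were vehicle wells for no effect and positive control wells for full effect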
The depositor's hits bear a star; / = no result given.

SMILES	tim10-1 inh	tim23-1 inh	TIM10 inh	V-ATPase pH	PfHsp90 set2	VATPase regulator
O=C(c1cc(COc2ccc(F)cc2Cl)on1)N1CCCCCC1	37.1	48.8	-3.6	0.7	-12.8	/
COc1ccc(Cl)cc1CC=NNC(=O)c1cccc(C)c1O	/	/	/	-1.4	-0.5	/
O=S(=O)(c1ccccc1)N(CC(O)Cn1c2ccccc2c2ccccc21)c1ccccc1 (stereo not given)	26.2	19.8	2.0	7.8*	2.6	0.0
CN1C(C(=O)Nc2cccc(O)c2)=CC(c2ccco2)=NS1(=O)=O	-11.9	4.4	-7.3	-2.9	22.7	/
CCOC(=O)Cn1c(S(=O)(=O)Cc2ccccc2)nc2ccccc21	22.5	25.4	9.3	-5.1	-3.3	-2.0
CCCC(=O)C1=C(O)C(C(=O)OC)C(C)(C)CC1=Nc1ccc(C)cc1 (stereo not given)	25.9	38.2	15.4	8.3*	17.2	0.9
Cc1c(C(=O)NN)nn(-c2ccc(Cl)cc2)c(=O)c1C#N	2.3	8.9	-9.4	0.8	-11.3	-2.6
Cc1ccc2c(C)c(C(=O)N(C)C(C)c3ccon3)oc2c1C (stereo not given)	8.2	35.4	0.9	-1.1	-5.9	/
CN(C(=O)c1ccc(NC(=O)Cc2ccc(NC(=O)C3CCCN(C(=O)C4CCCC4)C3)cc2)cc1)C1CC1 (stereo not given)	9.7	15.1	3.8	19.8*	-4.2	-6.5
O=C1N=C(N2CCCCC2)SC1=C1CCCCC1	-5.8	19.8	-1.3	1.4	43.6	/
Cc1[nH]c2ccccc2c1C(c1ccccn1)N1CCCC1 (stereo not given)	-1.5	4.4	4.8	-6.8	7.4	/
O=C(O)CCC(=O)NCC(=O)c1ccc(F)cc1	-9.4	0.4	-19.2	8.5	4.4	-0.6
O=S(=O)(NCC1CCCO1)c1ccc(Cl)nc1 (stereo not given)	-16.5	7.3	12.1	0.0	-2.8	/
Cn1c(SCC(=O)NC2(C#N)CCCCC2)nnc1-c1cccnc1	-7.6	9.8	2.1	9.3*	-6.2	0.7
O=C(CN1CCN(c2ccccn2)CC1)Nc1ccc(F)cc1F	5.2	3.0	-15.4	1.4	-7.4	/
COc1ccc(C2=CC(=O)C[C@H](CN3C(=O)c4ccccc4C3=O)N(C(=O)OC(C)(C)C)O2)cc1	/	/	/	3.8	-17.2	/
O=C(/C=C/c1ccccc1)OCCN1C(=O)c2ccccc2C1=O	14.5	15.3	4.4	-0.6	-14.4	/
COc1cc2ccccc2cc1C(=O)N1CCc2ccccc21	33.5	40.0	20.0	-0.2	-16.1	/
COc1cc(-c2cc(=O)c3ccccc3o2)ccc1O	32.8	25.1	21.6	7.7*	7.6	6.6
C=CCn1cc(C(C)=O)c(=O)[nH]c1=O	-14.1	2.7	-11.5	6.4*	-0.5	-1.9
CCOc1ccc(C(C(=O)NC2CCCCC2)N(CCOC)C(=O)c2snc(C(N)=O)c2N)cc1 (stereo not given)	2.0	1.9	0.1	-1.1	22.4	/
Cc1nnc(SC(C)C(=O)N(C)C2CCCCC2)n1N (stereo not given)	11.0	9.3	7.9	7.1*	0.0	0.0
COc1ccccc1NC(=O)c1c(Nc2ccccc2C)sc(C(=O)Nc2cccc(Cl)c2)c1N	15.7	21.0	-0.3	11.7*	-22.7	-1.9
CCOC(=O)Cn1c(-c2ccc(Cl)nc2)nc2ccccc21	7.6	14.4	0.9	0.3	37.2	1.1
Cc1ccccc1NC(=O)CSc1nnc2ccc(-c3cccnc3)nn12	9.0	2.7	-2.0	10.4*	-0.8	4.9
SMILES	tim10-1 inh	tim23-1 inh	TIM10 inh	V-ATPase pH	PfHsp90 set2	VATPase regulator
COc1ccc(C2=C(N)c3ccccc3C2=O)cc1	-30.4	30.5	19.9	4.6	38.3	/
Cc1ccc(-c2cc(C(=O)N/N=C/c3c(C)nn(C)c3C)c3ccccc3n2)cc1C	35.7	16.8	18.4	12.1*	-15.8	-6.5
COc1ccc(CN2C(=O)c3ccccc3C2C(=O)NC2CCCC2)c(OC)c1 (stereo not given)	8.8	4.4	-11.3	9.8*	-5.6	0.5
Cn1nc(NC(=O)C(C)(C)C)c2c(F)cccc21	10.2	16.9	14.1	11.9*	1.9	1.2
COc1ccc(Cl)cc1S(=O)(=O)N1CCCC(C(=O)N2CCOCC2)C1 (stereo not given)	-0.4	1.5	-1.7	9.5*	13.6	2.7
CCC(C)[C@H](NC(=O)[C@H](Cc1ccccc1)n1c(=O)[nH]c2ccccc2c1=O)C(=O)N1CCC[C@@H]1C(=O)O (stereo not given in full)	18.9	1.4	-0.2	4.7	6.8	/
NS(=O)(=O)c1ccc(NC(=S)NCCc2ccccc2)cc1	-1.2	-0.9	-5.4	-1.7	-4.5	/
CCOC(=O)Cn1c(=O)cnc2ccccc21	12.7	17.0	1.2	2.6	-12.8	-3.9
c1ccc(-n2cc(CNCCc3cscn3)c(-c3ccc4c(c3)OCO4)n2)cc1	21.4	19.1	18.9	2.2	-7.3	/
CCC1(c2ccccc2)NC(=O)N(CC(=O)N(C)CC(=O)Nc2ccc(F)c(F)c2F)C1=O (stereo not given)	-14.2	-1.6	-10.8	-2.9	-12.0	/
O=C1CN(C(=O)COc2ccc(Br)cc2Br)c2ccccc2N1	12.7	5.6	19.6	8.8*	-4.7	2.5
CN(CC(=O)Nc1cc(Cl)ccc1C#N)C1CCS(=O)(=O)C1 (stereo not given)	-1.7	-6.8	0.6	1.3	6.2	/
O=C(C[C@H]1C/C=C\C[C@@H](Cc2ccc(F)cc2)C(=O)OC[C@H]2CCCN2C1=O)NCCO	-13.9	2.2	0.1	-1.3	22.0	/
CC(O)(CS(=O)(=O)Cc1ccccc1)c1ccccc1Cl (stereo not given)	14.4	16.4	2.9	6.9*	14.6	-4.5
CC(C)C(=O)Nc1ccc(-c2nc3ncccc3o2)cc1	21.6	22.4	23.1	-3.5	1.3	/
CCCNC(=O)c1ccc2snnc2c1	4.1	12.0	-3.5	11.9	27.7	/
